Data from PubChem BioAssay AID1689 (NMMLSC, 2009).
Entries with a potency or affinity are not part of this list. Calls of active or inactive are those of the source.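 The calls were made as follows: active = curve fits scoring over 52 on a 0 to 100 blend rewarding potency under 10 µM and span over 20%; inactive = the rest.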

Target: ATP-dependent translocase ABCB1 (Homo sapiens) (UniProt P08183)
Assay: ABCB1 efflux pump inhibitor potency, dose response, Jurkat-DNR cells, JC-1, flow cytometry (AID 1689)
Conditions: JC-1 efflux; series mostly up to 66.6 µM; inhibition: at the top concentration

ATP-dependent translocase ABCB1 (Homo sapiens), sequence (P08183 whole entry, looked up): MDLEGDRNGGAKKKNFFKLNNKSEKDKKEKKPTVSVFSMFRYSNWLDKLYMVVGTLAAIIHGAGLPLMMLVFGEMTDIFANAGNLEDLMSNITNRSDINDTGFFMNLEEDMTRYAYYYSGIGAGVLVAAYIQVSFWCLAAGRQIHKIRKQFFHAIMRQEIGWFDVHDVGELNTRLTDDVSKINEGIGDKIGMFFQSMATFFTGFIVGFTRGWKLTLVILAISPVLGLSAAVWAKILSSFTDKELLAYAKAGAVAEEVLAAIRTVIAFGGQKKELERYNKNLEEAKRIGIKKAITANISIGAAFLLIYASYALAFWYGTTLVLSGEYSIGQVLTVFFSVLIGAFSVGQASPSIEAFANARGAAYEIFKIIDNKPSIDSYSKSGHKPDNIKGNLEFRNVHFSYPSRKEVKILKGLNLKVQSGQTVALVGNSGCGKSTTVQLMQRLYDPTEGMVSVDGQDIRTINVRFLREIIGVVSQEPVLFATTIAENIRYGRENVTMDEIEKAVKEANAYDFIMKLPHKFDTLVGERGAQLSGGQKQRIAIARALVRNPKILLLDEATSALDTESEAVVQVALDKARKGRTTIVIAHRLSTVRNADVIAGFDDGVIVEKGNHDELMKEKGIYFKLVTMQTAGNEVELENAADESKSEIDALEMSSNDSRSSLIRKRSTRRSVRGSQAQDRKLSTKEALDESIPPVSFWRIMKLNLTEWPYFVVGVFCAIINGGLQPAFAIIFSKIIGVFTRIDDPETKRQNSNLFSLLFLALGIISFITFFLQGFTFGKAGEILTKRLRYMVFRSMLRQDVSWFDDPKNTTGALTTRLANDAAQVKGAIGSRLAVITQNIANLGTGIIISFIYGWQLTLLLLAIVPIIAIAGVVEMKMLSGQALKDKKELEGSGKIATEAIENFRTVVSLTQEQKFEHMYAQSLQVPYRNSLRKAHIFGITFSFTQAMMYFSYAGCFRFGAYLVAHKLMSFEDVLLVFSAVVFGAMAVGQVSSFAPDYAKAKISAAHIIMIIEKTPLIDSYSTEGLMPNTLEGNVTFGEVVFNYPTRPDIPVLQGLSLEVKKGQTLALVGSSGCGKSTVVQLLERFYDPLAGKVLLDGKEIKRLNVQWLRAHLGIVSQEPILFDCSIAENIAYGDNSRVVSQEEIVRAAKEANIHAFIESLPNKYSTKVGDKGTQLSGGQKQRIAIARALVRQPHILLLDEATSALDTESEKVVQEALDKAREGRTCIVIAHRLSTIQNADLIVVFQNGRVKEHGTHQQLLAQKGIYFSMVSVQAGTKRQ

inhibition, inactive:
CC(C)C(NS(=O)(=O)c1ccccc1)C(=O)OCc1cc([N+](=O)[O-])cc2c1OCOC2 (stereo not drawn) 3.67%, CC1=NN(c2ccc([N+](=O)[O-])cc2)C(=O)/C1=C/N(C)C 27.7%, CC(=O)Nc1ccc(Nc2ccc(S(=O)(=O)C(F)(F)F)cc2[N+](=O)[O-])cc1 15.1%, COc1ccccc1Nc1nc2nonc2nc1N1CCCCC1C (stereo not drawn) 5.44%, O=[N+]([O-])c1ccc(Nc2nc(Cl)nc(NCCO)n2)cc1 9.77%, CCCCN(C)C1=CC2=CC(=C(C#N)C#N)CCC2CC1 (stereo not drawn) 29.7%, COc1ccc2cc(C(=O)OC(C)C)sc(=O)c2c1OC 12.8%, N#CC(C#N)=C1C=C2C=C(N3CCCCCC3)CCC2CC1 (stereo not drawn) -21.8%, CCN(CC)C1=CC2=CC(=C(C#N)C#N)CCC2CC1 (stereo not drawn) 98.6%, COc1cccc(-c2nc(N3CC(C)CC(C)C3)c3ccccc3n2)c1O (stereo not drawn) 28.2%, N#CC(C#N)=C1C=C2C=C(N3CCOCC3)CCC2CC1 (stereo not drawn) -7.21%, CCCCN1/C(=C/c2ccc3ccccc3[n+]2CC)Sc2ccccc21 7.55%, CNc1nc2cc([N+](=O)[O-])c([N+](=O)[O-])cc2nc1NC 10.5%, COc1cc(C(=O)Nc2ccc(S(=O)(=O)NC(C)C)cc2)cc(OC)c1OC 3.51%, COC(=O)c1cc(NC(=O)c2ccccc2)c(=O)oc1/C=C/Nc1ccc(Oc2ccccc2)cc1 -244%, CCOC(=O)c1sc2cc([N+](=O)[O-])cc(SCC(C)C)c2c1N 56.3% [at 2.47 µM], CN(C)c1ccc(/C=C2\SC(=S)N(Nc3ncc(C(F)(F)F)cc3Cl)C2=O)cc1 42%, CCOc1ccccc1NC(=O)C(OC(=O)c1ccc(N(C)C)cc1)c1ccccc1 (stereo not drawn) 6.84%, COC(=O)c1ccc(C(C(=O)NC2CCCCC2)N(Cc2ccccc2)C(=O)Cc2cccs2)cc1 (stereo not drawn) 35.9%, COc1ccc(CCNC(=O)COC(=O)/C=C/c2ccc(OC)c(OC)c2)cc1 -20.9%, Cc1cc(C)c(C#N)c(SCc2c(F)cccc2[N+](=O)[O-])n1 14.2%, Cc1c(C(=O)Nc2ccc(F)cc2)c2ccccn2c1CCc1ccncc1 19.6%, CN1CCN(C2=CC3=CC(=C(C#N)C#N)CCC3CC2)CC1 (stereo not drawn) 44.9%
